Source: PubChem BioAssay (National Center for Advancing Translational Sciences (NCATS))
ALDH1A1 block = inhibitors of human aldehyde dehydrogenase 1A1 | 220,000 tested, 7.3% active | Potency, µM (top dose mostly 75.3 µM), inactives show top-dose activity, negative = inhibition, usual class: inhibitors | Purified ALDH1A1, NADH fluorescence, propionaldehyde substrate | P00352 | AID 1030;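 note: potency is the fitted concentration of half-maximal effect; plate controls were no enzyme wells and a reference inhibitor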
Target sequence (P00352 whole entry, looked up): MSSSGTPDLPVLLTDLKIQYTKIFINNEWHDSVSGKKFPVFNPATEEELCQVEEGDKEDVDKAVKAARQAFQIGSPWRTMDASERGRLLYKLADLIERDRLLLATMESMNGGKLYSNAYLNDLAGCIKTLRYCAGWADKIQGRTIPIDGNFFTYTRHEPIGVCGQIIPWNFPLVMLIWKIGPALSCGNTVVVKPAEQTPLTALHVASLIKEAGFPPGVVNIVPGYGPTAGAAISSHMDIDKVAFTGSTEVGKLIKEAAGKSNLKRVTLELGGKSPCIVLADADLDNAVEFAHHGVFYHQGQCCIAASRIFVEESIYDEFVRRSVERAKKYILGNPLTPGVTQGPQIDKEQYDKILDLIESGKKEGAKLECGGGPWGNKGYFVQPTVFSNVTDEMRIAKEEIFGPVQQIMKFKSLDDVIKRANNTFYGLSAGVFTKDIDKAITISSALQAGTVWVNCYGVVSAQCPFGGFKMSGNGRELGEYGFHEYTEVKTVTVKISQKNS
HPGD inh = HPGD (human) dehydrogenase inhibition | 150,000 tested, 4.3% active | purified HPGD, NADH fluorescence kinetic, PGE2 substrate | AID 894 | P15428 | Potency, µM, inactives show top-dose activity change, negative = inhibition, usual class: inhibitors; note: potency is the fitted concentration of half-maximal effect; % is set by controls: 0 for no effect and ±100 for the full control effect
Target sequence (P15428 whole entry, looked up): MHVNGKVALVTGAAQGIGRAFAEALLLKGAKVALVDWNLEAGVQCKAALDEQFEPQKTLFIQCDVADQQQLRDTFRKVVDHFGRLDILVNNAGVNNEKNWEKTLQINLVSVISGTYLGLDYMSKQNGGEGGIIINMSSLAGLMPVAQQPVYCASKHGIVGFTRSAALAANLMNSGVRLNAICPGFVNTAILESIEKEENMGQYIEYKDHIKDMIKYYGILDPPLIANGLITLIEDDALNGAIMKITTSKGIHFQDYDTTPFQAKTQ
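20 nM HPGD preincubated 15 min at room temperature with compound in 50 mM Tris-HCl pH 8, 0.01% Tween 20. Started with 1 mM NAD+ and 30 uM prostaglandin E2; NADH fluorescence (360/450 nm) read 5 times over 30-s intervals, last minus first.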
HttQ103 aggreg = inhibitors of mutant huntingtin aggregate formation in PC12 cells | PC12 HttQ103-GFP aggregates, Acumen cytometry, 40 h | Potency, µM (titrated, usually from 46.1 µM), without a hit: at the highest dose activity change, negative = inhibition, most hits filed as inhibitors | 220,000 tested, 1.1% active | AID 1688; active = well fitted curve in the direction sought with a large enough effect; inconclusive = small, poorly fitted or top-dose-only effect, or another doubt; inactive = no such curve, though single readings can be large; an effect the other way counts as inactive or inconclusive; note: potency is the fitted concentration of half-maximal effect; % is set by controls: 0 for no effect and ±100 for the full control effect; nearly all actives have a fitted effect of over 60% in size
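Quantitative HTS on tebufenozide-induced (100 nM) PC12 cells stably expressing polyQ103 Huntingtin exon 1–GFP. Reduction of bright GFP aggregates, detected by laser scanning cytometry after lysis, identified actives across the titration.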
GoLoco inh red = RGS12 GoLoco-Gai1 interaction inhibition; 230,000 tested, 0.44% active; Gai1:RGS12 GoLoco peptide FP, rhodamine, 10 min; AID 880; Potency, µM (titrated, usually from 61.6 µM), for the others: at the top dose activity, negative = inhibition, most hits filed as inhibitors; P63096; active = well fitted inhibition curve with a large enough effect, not every such curve was filed as active; inactive = no such curve, though single readings can be large or run the other way; note: potency is the fitted concentration of half-maximal effect; % is set by controls: 0 for no effect and ±100 for the full control effect; nearly all actives have a fitted effect of over 30% in size
PNC assembly inh = perinucleolar compartment assembly inhibition; PC3M PTB-GFP, PNC prevalence imaging, 16 h; active compounds read low; activity change (PNC), negative = inhibition, % at 10 µM; 140,000 tested, 3.1% active;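 active = readout at or below -70, meaning at least 70% loss of cells showing the perinucleolar compartment, a nuclear body marking cancer cells; inconclusive = readout between -30 and a set limit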;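 note: plate controls were DMSO wells for no effect and camptothecin positive control wells for full effect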
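Read-out is percentage of cells bearing a perinucleolar compartment, from automated 20x imaging of fixed, Hoechst-stained PC3M PTB-GFP cells. Cells were seeded 4 h, then exposed 16 h to compound (23 nl of library stock) in duplicate plates.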
HTT cytoprotect = Huntington cell model cytoprotection by ATP luminescence; PC12 HTT-Q103 induced, cytoprotection, ATP luminescence, 40 h; Potency, µM (highest dose often 56.4 µM), without a hit: cytoprotection (ATP increase), most hits filed as activators; 230,000 tested, 0.14% active; AID 1471; active = well fitted curve in the direction sought with a large enough effect; inconclusive = small, poorly fitted or top-dose-only effect, or another doubt; inactive = no such curve, though single readings can be large; an effect the other way counts as inactive or inconclusive; note: potency is the fitted concentration of half-maximal effect; % of control where 0% means no effect; nearly all actives have a fitted effect of over 45% in size
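Stable PC12 Q103-GFP cells in serum-supplemented, phenol red-free DMEM; induction by tebufenozide at 100 nM final; compound dose series; cell viability quantified luminescently from ATP.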
The depositor's hits bear a star; u = inconclusive; x = no result given; [ ] = dose if it differs, or a comment. Sampled rows, rich in hits. Any-hit rate of the full collection: about 11%. Unless noted, calls come from the whole dose curve; as a rule, active = well fitted inhibition curve with a large enough effect (not every such curve was filed as active); inconclusive = small, poorly fitted or top-dose-only effect, or another doubt; inactive = no such curve, though single readings can be large or run the other way.

SMILES | ALDH1A1 block | HPGD inh | HttQ103 aggreg | GoLoco inh red | PNC assembly inh | HTT cytoprotect
COc1ccc(/C=C\C(=O)Nc2ccccc2C(=O)O)cc1OC | u | u | x | 20% | x | -64%
Cc1nn(C)c(C)c1C1Nc2ccccc2C(=O)N1O (stereo not given) | u | -3% | 12% | -2% | -2 | 7%[10 µM]
CC(C)(C)C(=O)c1sc2nc(-c3cccs3)cc(C(F)(F)F)c2c1N | u | u | 11% | -13% | 4 | 6%
O=C(N/N=C/c1cccc(F)c1)c1c(O)c2c([nH]c1=O)CCCC2 | 14% | -18% | 18% | 8% | -114* | -2%[10 µM]
O=C(CSc1nc2c(sc3ccccc32)c(=O)n1Cc1ccccc1)NCC1CCCO1 (stereo not given) | 0% | -20% | 8%[9.22 µM] | 5% | 28 | 8%
COc1cccc(CN(CC2CCCO2)S(=O)(=O)c2ccc(S(=O)(=O)N(C)C)cc2)c1 (stereo not given) | 2.8µM* | -13% | 6% | 0% | -22 | -52%[10 µM]
COCCNS(=O)(=O)c1cc(C(=O)O)ccc1OC | 1% | x | -4% | -2% | x | 5%
Cc1cc(Nc2ccccc2)n(-c2cccc(Cl)c2)n1 | u | 28µM* | u | -1% | -96* | -13%
NC(N)=NS(=O)(=O)c1ccc(NC(=S)NC(=O)c2ccc(Br)cc2)cc1 | 10µM* | x | 1% | 6% | x | -61%
CSc1ccc(/C=N/N2CCN(C)CC2)cc1 | 1% | x | 6% | 1% | x | 6%[10 µM]
C[C@@H](NCCc1ccc(O)cc1)[C@@H](O)c1ccc(O)cc1 | -6% | -15% | x | 10% | x | x
O=C(COC(=O)c1ccccc1)NCCC1=CCCCC1 | -5% | x | 6% | 5% | x | -7%[10 µM]
C#CCCCO/N=C1/C[C@@H](O)[C@@H](O)[C@@H]2[C@@H]3C(=O)N(C(C)(C)C)C(=O)[C@H]3CC[C@@H]12 | u | x | x | x | x | -10%[10 µM]
O=C(NCCCc1ccccc1)c1ccc(Br)o1 | u | 25µM* | 5% | 0% | 9 | -2%[0.074 µM]
CC1Cc2ccccc2N1C(=S)NC(=O)c1ccc(Cl)cc1Cl (stereo not given) | 2% | x | -31% | x | -1 | 28%[10 µM]
CCOc1ccc(NC(=O)c2ccccc2O)cc1 | 0% | -13% | u | 4% | -104* | -40%[10 µM]
CCc1[nH]nc2c1C1(C(=O)N(Cc3ccccc3)c3ccccc31)C(C#N)=C(N)O2 (stereo not given) | 7.9µM* | -15% | 13% | 1% | 48 | 7%
C/C(=N/Nc1ccc(C(=O)O)cc1)c1ccc(O)c(O)c1O | u | 25µM* | -5% | -1% | 35 | 22%[10 µM]
COc1ccc(NS(=O)(=O)c2cc(OC)ccc2NC(=O)c2cc(C)oc2C)cc1 | 3.2µM* | -19% | -9% | 16% | -100* | -61%
O=C(NC(=S)NCCN1CCOCC1)c1ccc(Cl)cc1Cl | 0% | -16% | 7% | -12% | 17 | -5%
O=C1CCCC(C(C(=O)OCc2ccccc2)C(=O)OCc2ccccc2)C1 (stereo not given) | -7% | -28% | x | 4% | x | u
Nc1ccccc1S[C@@H](C[N+](=O)[O-])c1ccc2c(c1)OCO2 | 3.5µM* | 3.2µM* | x | -3%[14.2 µM] | x | 4%[10 µM]
O=C1c2ccccc2C(=O)N1CCCCN(C(=O)c1cc([N+](=O)[O-])cc([N+](=O)[O-])c1)c1ccc(Cl)cc1 | 1.4µM* | -7% | 10% | -3% | -27 | 17%[10 µM]
CCC(C)C(=O)NCCc1ccc(S(N)(=O)=O)cc1 (stereo not given) | 11% | -5% | 18% | 2% | 34 | 6%[10 µM]
COc1ccc(NC(=O)CSc2nnc(-c3ccccc3)n2N)cc1 | 2% | -9% | 7% | -4% | -100* | -19%[10 µM]
SMILES | ALDH1A1 block | HPGD inh | HttQ103 aggreg | GoLoco inh red | PNC assembly inh | HTT cytoprotect
Cc1ccc(NS(=O)(=O)c2cc(-c3n[nH]c(=O)c4ccccc34)ccc2C)cc1 | u | 20µM* | u | 5% | 7 | x
O=C(C[n+]1ccccc1)N1c2ccccc2Sc2ccccc21 | 3.2µM* | x | -8%[9.22 µM] | 2% | x | 0%[10 µM]
CCN(CC)c1ccc(NC(=O)C(C)C)cc1 | 7% | -2% | 12% | -25% | -15 | -18%
Oc1ccc(C2CNCc3sccc32)cc1O (stereo not given) | u | 7.1µM* | x | -7% | x | x
CC(=O)c1ccc(Oc2cc(-c3ccccc3)nc(-c3ccccc3)n2)cc1 | 0% | -11% | -10% | -6% | 39 | 19%[10 µM]
CC1CN(Cc2csc(-c3ccc(Cl)cc3)n2)CC(C)O1 (stereo not given) | 16µM* | x | -29% | -6% | x | -34%
COc1ccc(-c2cc(C3CCN(c4cc(Cl)nc(N)n4)CC3)[nH]n2)cc1 | 0% | -15% | 13µM* | 4% | 49 | -96%
CCOc1cc(S(=O)(=O)N2CCCC2)c(C)cc1C | -5% | x | -8%[9.22 µM] | 6% | x | -8%[10 µM]
C/C(NC1CCCC1)=C(/C#N)C(N)=O | 10% | -21% | -8% | 7% | 12 | 9%[0.074 µM]
CCc1c(C)nc(SCC(=O)Nc2cccc(Br)c2)[nH]c1=O | -4% | 3.5µM* | -2% | 4% | 59 | 0%
O=C(NCc1ccco1)c1cccc(-c2nnc(-c3ccccc3)o2)c1 | u | 13µM* | 11% | 7% | 5 | -21%
CCOC(=O)C1(CC2CCCCO2)CCN(Cc2ccc(OC)cc2F)CC1 (stereo not given) | 5% | x | 9%[9.22 µM] | 1% | x | 27%[10 µM]
CCC12CSc3nc(Cl)ccc3N1C(=O)C(=O)N2C (stereo not given) | x | x | -2%[9.22 µM] | 0% | x | 4%[10 µM]
O=C(Cn1c(C(=O)N2CCN(C3CCCC3)CC2)cc2sccc21)c1ccccc1 | 2% | x | 9% | x | -122* | -1%[10 µM]
CCN(CC)CCNC(=O)c1ccc2c(c1NCCO)C(=O)c1ccccc1C2=O | x | x | -25%[9.22 µM] | 60% | x | -67%[10 µM]
CCOC(=O)c1sc(NC(C)=O)c(C(=O)OCC)c1C | u | -12% | -7% | -13% | 8 | 10%
O=C(COc1ccc(Cl)cc1)Nc1ccc(C(=O)NCc2cccnc2)cc1 | -7% | -12% | u | -3% | 110 | -113%
COC(=O)C1=NNC2(c3ccc(C)cc3)C(=O)N(c3ccc(C)cc3)C(=O)C12 (stereo not given) | -2% | x | -12%[9.22 µM] | 19% | x | -17%[10 µM]
COc1ccc(C(=O)N2CCC[C@@]3(CCN(CC(C)C)C3)C2)cc1 | -14% | -14% | x | 2% | x | -86%
CN(c1ccc(OCC(=O)OCC(=O)Nc2ccccc2)cc1)S(=O)(=O)c1cccs1 | -8% | -16% | 1.3µM* | -44% | 116 | -80%[1.9 µM]
Cc1ccc(S(=O)(=O)Nc2nc3c(s2)C(=O)CC(C)(C)C3)cc1 | 32µM* | x | 5%[9.22 µM] | 32% | x | -4%[10 µM]
O=C(NCc1ccccn1)c1ccc2ccccc2n1 | -6% | -17% | 3% | 22% | 89 | -13%
Cc1cc(C(=O)COC(=O)C2=COCCO2)c(C)n1-c1ccc2c(c1)OCO2 | 16µM* | 16µM* | 0% | 16% | -12 | -7%[10 µM]
